# In PubChem BioAssay AID1694 (National Center for Advancing Translational Sciences (NCATS), 2009):
# Inconclusive results are not listed. A call without a number means that no potency is given here. The source made the active and inactive calls. Calls follow the shape of the dose curve; as a rule, active = well fitted curve in the direction sought with a large enough effect; inconclusive = small, poorly fitted or top-dose-only effect, or another doubt; inactive = no such curve, though single readings can be large or run the other way.
# Test: Confirmation Concentration-Response Assay for Inhibitors of Tau Fibril Formation, Total Fluorescence Counterscreen for Fluorescence Polarization
# Settings: Alexa594-tau K18 total fluorescence counterscreen, interference, tau K18 with P301L mutation; series mostly up to 100 µM
# From the text: NIH Molecular Libraries Probe Production Network [MLPCN] NIH Chemical Genomics Center [NCGC] MLPCN Grant: X01 MH083262-01 Assay Provider: Carlo Ballatore, University of Pennsylvania NCGC Assay Overview: The microtubule-associated protein tau is an abundant protein in the axons of neurons that stabilizes microtubules. With its ability to modulate microtubule dynamics, tau contributes directly or indirectly, to key structural and regulatory cellular functions. Particularly important is the influence tau exerts on axonal transport, which allows signaling molecules, trophic factors and other essential cellular constituents to travel along the axons. Under pathological conditions, tau becomes sequestered into insoluble aggregates called neurofibrillary tangles. This phenomenon is believed to have pathological consequences by promoting axonal transport deficits that ultimately lead to synaptic dysfunction and neuronal loss. To identify inhibitors of tau aggregation, a heparin-induced tau fibril formation assay was used that employed a recombinantly expressed fragment of tau, K18 (Q242-E372), bearing a P301L mutation (Gustke et al. 1994; Hong et al. 1998). […] Total fluorescence (555 nm excitation and 632 nm emission) was measured to identify fluorescent or absorbent compounds at this wavelength. Such compounds may be artifacts that interfere with the Alexa 594 Tau fluorescence polarization assay. Gustke, N., B. Trinczek, et al. (1994). "Domains of tau protein and interactions with microtubules." Biochemistry 33(32): 9511-22. Hong, M., V. Zhukareva, et al. (1998). "Mutation-specific functional impairments in distinct tau isoforms of hereditary FTDP-17." Science 282(5395): 1914-7. Li, W. and V. M. Lee (2006). "Characterization of two VQIXXK motifs for tau fibrillization in vitro." Biochemistry 45(51): 15692-701. von Bergen, M., S. Barghorn, et al. (2001). "Mutations of tau protein in frontotemporal dementia promote aggregation of paired helical filaments by enhancing local beta-structure." J Biol Chem 276(51): 48165-74.
# For screening, 2 uL/well human K18 P301L (15 uM unlabeled and 0.24 uM Alexa 594-labeled tau final concentrations) in reagent buffer (100 mM sodium acetate pH 7) was dispensed into black solid 1536-well plates (Grenier) using a solenoid-based dispenser. Following transfer of 23 nL compound or DMSO vehicle by a pin tool, 2 uL/well heparin (20 uM final concentration) in reagent buffer was added and the plate centrifuged 15 s at 1000 RPM. Plates were incubated 6 hr at 37 C and then 1 uL/well ThT (30 uM final concentration) was added. After a 1 hr ambient incubation, the plates were read by an Envision (Perkin Elmer) to monitor Alexa 594 FP (555 nm excitation and 632 nm emission). Keywords: NIH Roadmap, MLPCN, MLI, MLSMR, NCGC, qHTS, tau, tauopathies, Alzheimer's disease, fibril, neurodegeneration, aggregation
row,SMILES,Potency
1,CC1CCc2c(sc(NC(=O)Cc3ccccc3)c2C(=O)Nc2ccc(Cl)cc2)C1 (stereo not given),inactive
2,COc1ccc2c(c1)c(CC(=O)Nc1ccc(C(C)=O)cc1)c(C)n2C(=O)c1ccc(Cl)cc1,inactive
3,CCOC(=O)c1nn(-c2ccccc2)c(=O)c2c(NC(=O)c3ccccc3)scc12,inactive
4,CN(C)c1ccc(-c2cc[nH]c(=O)c2N)cc1,inactive
5,O=C(O)CC1S/C(=N/N=C/c2ccc(-c3ccc(Cl)cc3[N+](=O)[O-])o2)NC1=O (stereo not given),inactive
6,Nc1scc2c(C(=O)N3CCOCC3)nn(-c3ccccc3)c(=O)c12,inactive
7,Cc1ccc(C2=NNC(=Nc3ccc(F)cc3)SC2)cc1,inactive
8,CCOC(=O)c1nn(-c2ccc(C)c(C)c2)c(=O)c2c(N)scc12,inactive
9,CCOC(=O)c1c(N)sc2c1CN(C)CC2,inactive
10,CCOC(=O)c1c(N)sc2c1CCOC2,inactive
11,Nc1nc2cc(S(=O)(=O)NC3=NCCCCC3)ccc2s1,inactive
12,O=C(Nc1sc2c(c1C(=O)Nc1cccc(Cl)c1)CCCC2)c1cccs1,inactive
13,CCOC(=O)c1ccc(-n2nc(C(=O)OCC)c3csc(N)c3c2=O)cc1,inactive
14,COc1ncc(-c2ccccc2)cc1N,inactive
15,CCOC(=O)N1CCN(C(=O)CN2C(=O)/C(=C\c3cccc(OC)c3)SC2=S)CC1,inactive
16,Cc1ccc(C(=O)Nc2nc(=O)n(C(=O)C3CC3)s2)cc1,inactive
17,COC(=O)c1nn(-c2ccc(OC)cc2)c(=O)c2c(N)sc(C)c12,inactive
18,O=C(CSc1nc2scc(-c3ccco3)c2c(=O)n1-c1ccccc1)N1CCOCC1,inactive
19,Cc1ccc(NC(=O)N2CCN(c3ccccn3)CC2)cc1,inactive
20,CN(C)S(=O)(=O)c1cccc(N=C2NN=C(c3ccccc3)CS2)c1,inactive
21,Nc1scc2c(C(=O)O)nn(-c3ccccc3)c(=O)c12,inactive
22,CN(C(=S)Nc1cccnc1)c1ccc(O)cc1,inactive
23,CN(c1ccccc1)S(=O)(=O)c1nnc(NC(=O)COc2ccccc2)s1,inactive
24,COc1ccc(-n2nc(C(=O)O)c3csc(N)c3c2=O)cc1,inactive
25,O=S(=O)(c1ccc(NC(=S)N/N=C/c2ccc(N3CCOCC3)cc2)cc1)N1CCOCC1,inactive
